Assay outcomes deposited in PubChem BioAssay by several laboratories.
A selection: hits, their analogues and other compounds. The true share with any hit is near 27%.
CYP2C9 act = human CYP2C9 activators, primary screen, biochemical, luminescence; recombinant CYP2C9, luciferin-H conversion; hits give high values; factor 1 = untreated enzyme, 0 = blocked; actives 1.4% (n = 96,000); Cytochrome P450 2C9 (Homo sapiens), P11712; AID 1024, 2008; activation factor at 5 µM;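 active = activation factor of 2 or more for CYP2C9 at a 5 µM dose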;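 note: 0 = sulfaphenazole-blocked wells and 1 = vehicle-only wells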
CYP2C19 act = human CYP2C19 activators, primary screen, biochemical, luminescence; Cytochrome P450 2C19 (Homo sapiens), P33261; 96,000 tested, under 10 active; recombinant CYP2C19, luciferin-H EGE luminescence; hits give high values; 0 = fully inhibited enzyme, 1 = untreated enzyme; activation factor at 5 µM;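 active = activation factor of at least 2 at 5 µM in the primary screen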;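 note: 0 = wells with 2.5 mM tranylcypromine and 1 = vehicle-only wells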
Target sequence (P33261 whole entry, looked up): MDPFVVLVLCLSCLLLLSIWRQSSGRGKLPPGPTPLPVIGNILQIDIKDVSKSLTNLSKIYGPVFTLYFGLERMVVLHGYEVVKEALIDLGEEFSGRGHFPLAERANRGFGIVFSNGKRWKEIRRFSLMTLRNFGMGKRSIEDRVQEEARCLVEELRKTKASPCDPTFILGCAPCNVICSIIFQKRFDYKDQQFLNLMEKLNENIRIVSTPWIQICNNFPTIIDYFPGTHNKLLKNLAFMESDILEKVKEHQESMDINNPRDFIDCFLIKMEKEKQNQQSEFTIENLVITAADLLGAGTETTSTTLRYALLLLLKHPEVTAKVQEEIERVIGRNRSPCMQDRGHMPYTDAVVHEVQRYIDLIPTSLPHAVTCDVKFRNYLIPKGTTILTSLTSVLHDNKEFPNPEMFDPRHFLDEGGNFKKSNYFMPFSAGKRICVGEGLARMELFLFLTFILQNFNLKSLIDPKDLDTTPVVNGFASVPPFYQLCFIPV
CYP2C9 inh = blockers of cytochrome P450 2C9 activity – biochemical, luminescence, ADME assay, primary screen; P11712; CYP2C9 Supersomes, luciferin-H conversion; inhibition, % at 5 µM; actives 20% (n = 96,000);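 active = blocking of liver enzyme CYP2C9 beyond about 50% at 5 µM, limit read from the data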
CYP2C19 inh = blockers of cytochrome P450 2C19 activity – biochemical, luminescence, ADME assay, primary screen; inhibition, % at 5 µM; P33261; actives 21% (n = 96,000); AID 778, 2007; CYP2C19 Supersomes, luciferin-H EGE luminescence, 30 min;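 active = CYP2C19 inhibition above a set limit at 5 µM in the primary screen, cut at about 50% in these data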;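 note: plate controls were negative control wells for no effect and 2.5 mM tranylcypromine positive control for full effect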
Cav3 T inh = Cav3.2 calcium influx blockers – cell-based, Fluo-4 calcium fluorescence, FDSS, MLSMR library, primary screen; Voltage-dependent T-type calcium channel subunit alpha-1H (Homo sapiens), O95180; Cav3.2-expressing cells; hits give low values; B-score at 10 µM; actives 4% (n = 100,000); AID 449739, 2010;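 active = single-dose well whose peak fluorescence ratio is a statistical outlier from its plate by either plate-standardised score or position-corrected B-score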
* marks the source's active call; other numbers are inactive results; . = no result given.

SMILES	CYP2C9 act	CYP2C19 act	CYP2C9 inh	CYP2C19 inh	Cav3 T inh
Cc1nn(-c2ccccc2)c2nc(N)c(C#N)c(-c3ccc(F)cc3)c12	0.2	1	84*	2	-0.44
CCCSC1=C(C#N)C(c2cccnc2)C(C(=O)OCC)=C(c2ccccc2)N1 (stereo unspecified)	0.4	0.5	62*	49	-0.75
CCc1ccc(N2CC(C(=O)Nc3nccs3)CC2=O)cc1 (stereo unspecified)	0.5	1	45	2	.
CCSc1nnc(NC(NC(=O)c2ccco2)(C(F)(F)F)C(F)(F)F)s1	0.1	0.9	90*	7	0.22
O=C([C@@H]1CC=C[C@@H]2CCN(C3CC3)C(=O)[C@@H]21)N1CCN(c2ccccc2)CC1	.	.	.	.	2.2
COc1cc(NC(=O)C2COc3ccccc3O2)c(OC)cc1Cl (stereo unspecified)	0.2	0.1	84*	86*	-4.5*
c1ccc(Cn2c(-c3cncs3)nc3ccccc32)cc1	0.1	0.3	94*	73*	-1.4
CC(C)OC(=O)c1c(NC(=O)c2cccs2)sc2c1CCCC2	0.3	1	74*	-4	-0.44
COc1ccc(NC(=O)C2CCCN(S(=O)(=O)c3c(C)n[nH]c3C)C2)c(OC)c1 (stereo unspecified)	0.7	0.5	30	52*	0.3
O=c1[nH]c2ccccc2nc1Cc1ccccc1	0.9	0.4	6	56*	-0.34
O=C(Cc1cccc2ccccc12)Nc1ccccc1C(=O)O	0.1	1.1	87*	-10	.
N#Cc1ccccc1Sc1ccccc1C(=O)Nc1ccccc1	0.5	0.5	50	52*	.
CCN(CC)C(=O)c1csc(Nc2ccc(C)cc2)n1	0.4	0.2	61*	81*	-0.74
O=C(CSCc1ccc(Cl)cc1)N/N=C/c1ccccc1	0.4	0.1	60*	86*	-3.7
CCc1ccccc1NC(=O)CN(c1cccc(OC)c1)S(C)(=O)=O	0.4	0.1	63*	86*	1.4
O=C1CCCc2nc3nc4ccccc4n3cc21	1.2	1.2	-24	-18	0.24
COc1ccccc1NC(=O)c1ccccc1NC(=O)c1cc(Cl)ccc1NC(=O)c1ccco1	0.7	1	25	4	-0.76
COc1cc(OC)cc(C(=O)N2CCC(N3CCCCCC3)CC2)c1	.	.	.	.	0.12
COc1ccc(N2CCN(C(=O)CC(NC(N)=O)c3cccc(Oc4ccccc4)c3)CC2)cc1 (stereo unspecified)	0.6	0.4	39	64*	-5.5*
CN(C)CCn1c(=O)n(Cc2ccco2)c(=O)c2c3c(sc21)CCCCC3	0.8	0.9	16	6	0.34
Cc1cccc2c1N(CCCOc1ccccc1)C(=O)C2=O	0.6	0.4	43	62*	-3.1
Cc1ccc(C(c2nnnn2CCc2ccccc2)N2CCC(C)CC2)cc1 (stereo unspecified)	.	.	.	.	-7.4*
CCCSCCCNC(=O)c1cc2c(s1)CS(=O)(=O)C2	0.9	0.9	14	8	-0.033
COc1ccc(C2C(C(C)=O)=C(C)N=c3s/c(=C\c4cc(C)n(C)c4C)c(=O)n32)c(OC)c1 (stereo unspecified)	0.6	0.7	42	32	-5*
COc1ccc(CC(=O)Nc2ccc(-c3noc(COc4ccccc4C)n3)cc2)cc1	0.8	0.9	21	10	0.1
SMILES	CYP2C9 act	CYP2C19 act	CYP2C9 inh	CYP2C19 inh	Cav3 T inh
Cc1nccn1Cc1cccc2ccccc12	0.7	0.5	27	51*	.
CCOCCCNC(=O)C(c1ccc(C)cc1)N1CCOCC1 (stereo unspecified)	1.4	0.8	-42	18	0.56
Cc1ccc(/C=C/C(O)=C2/C(=O)N(C)C3(C)CC2c2ccccc2O3)cc1 (stereo unspecified)	0.7	0.7	26	33	-2.4
COCCNS(=O)(=O)c1cccc2cccnc12	1.6	0.9	-56	9	-0.056
CCc1ccc(N(C(=O)c2csnn2)C(C(=O)NCc2ccccc2)c2ccco2)cc1 (stereo unspecified)	0.6	0.5	43	47	-2.7
Cc1cccc(/C(N)=N/OC(=O)N2c3ccccc3Sc3ccccc32)c1	0.5	0.7	54*	27	-4.9*
O=C1c2oc3ccc(Cl)cc3c(=O)c2C(c2ccccn2)N1CCCN1CCOCC1 (stereo unspecified)	0.9	1	9	4	0.72
CCCn1c(SCC(=O)Nc2ccc3c(c2)OCCO3)nnc1-c1ccco1	0.1	0.3	92*	73*	-0.0022
CC(C)OCCCNC(=O)Cn1nc(-c2ccccc2)ccc1=O	1.1	1.1	-8	-15	-0.59
Cc1cc2cc(CN(Cc3cccs3)C(c3nnnn3C(C)(C)C)C(C)C)c3nnnn3c2cc1C (stereo unspecified)	.	.	.	.	-2
Cc1ccc(NC(=O)NC2(C(=O)NCc3ccccc3)CCCCC2)cc1	0.7	0.6	34	39	-0.023
CCC(=O)Nc1cc(NC(=O)CSc2ncc(-c3ccc(F)cc3)n2Cc2ccco2)ccc1C	0.1	0.1	95*	91*	-8.8*
O=C(CSc1ccc(Cl)cc1)N1CCN(c2c(Cl)cccc2[N+](=O)[O-])CC1	0.3	0.7	71*	35	-2.9
CCC(=O)NCCc1nc2ccccc2n1Cc1ccc(C)cc1	0.7	0.7	31	28	.
NC(=O)CCn1c(=O)oc2ccccc21	1.1	1.2	-13	-15	0.54
CCc1ccccc1NC(=O)c1cc(C2CC2)on1	2.4*	0.7	-141	35	0.0045
COc1ccc2c(c1)C(C)CC(C)(C)N2C(=O)CSc1nc2ccccc2s1 (stereo unspecified)	0.5	0.3	54*	71*	-7.6*
CCOC(=O)C(C)Oc1ccsc1C(=O)OC (stereo unspecified)	0.9	1	14	2	2.3
CCOc1ccc(C(=O)NCCCn2ccnc2)cc1	0.8	0.1	25	93*	0.62
COc1ccccc1NC(=O)C1=C(C)Nc2nc(CCCO)nn2C1c1cccnc1 (stereo unspecified)	1.1	1	-8	3	-0.56
CN=C(NC#N)SCC(=O)c1ccc(Cl)cc1Cl	0	0.2	96*	82*	-0.15
COC(=O)c1cc(NC2c3ccccc3C(=O)N2c2cccnc2)cc(C(=O)OC)c1 (stereo unspecified)	.	.	.	.	-0.26
O=C1Nc2cc3c(cc2Sc2ccccc21)OCCO3	1.1	0.7	-6	26	-0.49
Cc1cc(C)n(Cc2ccc(NC(=O)c3c([N+](=O)[O-])c(C)nn3C)cc2)n1	0.7	1.1	29	-9	1
